Measured values taken from PubChem BioAssay (NCI).
The panel holds about 83,000 compounds, 20% with a hit somewhere; the sample as a whole holds those more often.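 Single-concentration screen, 48 h exposure, 96-well plates. Endpoint: percent growth. Below 10 = active.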 Active and inactive are the calls of the source.

How the values were obtained:
Test in all cases: NCI-60 one-dose screen, 48 h (100 = growth as untreated, 0 = no growth, -100 = all killed)
Details in all cases: 10 µM unless noted
[1] = tested on: HCT-15 colon
[2] = tested on: HT29 colon
[3] = tested on: SNB-75 CNS
[4] = tested on: SNB-19 CNS
[5] = tested on: U251 CNS
[6] = tested on: PC-3 prostate
[7] = tested on: SK-MEL-5 melanoma
[8] = tested on: UACC-62 melanoma
[9] = tested on: LOX IMVI melanoma
[10] = tested on: SK-MEL-28 melanoma

Measured: growth

CCOc1ccc(C(=O)Nc2ncc(Cc3ccc(F)cc3)s2)cc1
active: [2] -18.2%
inactive: [1] 14.7% | [3] 10.2% | [4] 29.6% | [5] 16% | [6] 27.4% | [7] 33.4% | [8] 33% | [9] 23.7% | [10] 61.9%

Cc1nn(-c2ccccc2)c2ncnc(N/N=C/c3ccccc3)c12
inactive: [1] 85.4% | [2] 89.1% | [3] 82.9% | [4] 84.4% | [5] 85% | [6] 85.2% | [7] 92.2% | [8] 90.6% | [9] 105% | [10] 98.4%

CC(C)(C)c1ccc(CC(=O)Nc2sc3c(c2C(N)=O)CCC(=O)C3)cc1
inactive: [3] 23% | [4] 22.8% | [5] 14.9% | [6] 13.1%
active: [1] -19.5% | [2] 3.3% | [7] -76% | [8] -32.8% | [9] -3.55% | [10] 5.18%

CC(C)(O)c1cncc(-c2ccc3ncnc(NCc4ccccc4)c3c2)c1
inactive: [1] 103% | [2] 96.7% | [3] 31% | [4] 91.8% | [5] 109% | [6] 84.1% | [7] 87.6% | [8] 84.3% | [9] 57.2% | [10] 88%

c1ccc(C(c2nc3ncncc3[nH]2)N2CSc3nc4ccccc4n3C2)cc1 (stereo not given)
inactive: [1] 101% | [2] 107% | [3] 91% | [4] 100% | [5] 107% | [6] 95.6% | [7] 106% | [8] 93.1% | [9] 102% | [10] 104%

CN(Cc1ccccc1)S(=O)(=O)/N=C1\NC(=O)NC1=C(Cl)Cl
active: [1] -69% | [9] -84.5%
inactive: [2] 48% | [3] 107% | [4] 68.6% | [5] 18.8% | [6] 35.6% | [7] 95.7% | [8] 62.2% | [10] 11.2%

NC(=O)c1c(NC(=O)c2ccccc2C(F)(F)F)sc2c1CCC(=O)C2
inactive: [1] 10.7% | [2] 18.7% | [3] 44.8% | [4] 20.8% | [5] 14.3% | [6] 17.5% | [8] 10.4% | [9] 19.7% | [10] 42.4%
active: [7] -59.5%

CCc1cccc(NC(=O)CNc2cc(S(=O)(=O)N(C)C)cc(C)c2C)c1
inactive: [1] 106% | [2] 104% | [3] 47% | [4] 97.3% | [5] 104% | [6] 81.6% | [7] 82.8% | [8] 72.5% | [9] 89.9% | [10] 99.5%

Nc1nc(-c2cccc([N+](=O)[O-])c2)c(N=Nc2ccc(Br)cc2)s1
active: [1] 0.133% | [3] -27.9% | [5] -89.3% | [6] 2.83% | [7] -38.5% | [8] -37.8% | [9] -84% | [10] 4.69%
inactive: [2] 30.1% | [4] 29.9%

NS(=O)(=O)c1ccc(Nc2nc(N/N=C/c3ccccn3)nc(Nc3ccccc3)n2)cc1
active: [2] 6.29% | [3] -25.4% | [4] 9.62% | [5] -55.2% | [6] -7.87% | [7] -84.8% | [8] -49.3% | [9] -43.7% | [10] -64.3%
inactive: [1] 17.6%

COc1ccc(OC)c(-c2nc(SCC(=O)c3ccc(Br)cc3)nc(Nc3ccc(S(N)(=O)=O)cc3)c2C#N)c1
inactive: [1] 22.1% | [2] 27.2% | [3] 22.1% | [4] 49.9% | [5] 37.6% | [6] 35.3% | [7] 56.1% | [8] 42.7% | [9] 32.6% | [10] 57.7%

Cc1ccc(NC(=S)NNC(=S)Nc2ccc(C)cc2)cc1
inactive: [1] 96.7% | [2] 105% | [3] 96.1% | [4] 98.5% | [5] 106% | [6] 101% | [7] 102% | [8] 98.6% | [9] 115% | [10] 105%

CCOC(=O)c1c(N)c(C#N)cn1-c1cc(OC)c(OC)c(OC)c1
inactive: [1] 106% | [2] 107% | [3] 92.7% | [4] 101% | [5] 114% | [6] 105% | [7] 111% | [8] 101% | [9] 97.8% | [10] 108%

NC(N)=Nc1ccc(Oc2cccc(NC(N)=Nc3ccc(Br)c(C(F)(F)F)c3)c2)cc1
inactive: [1] 83.1% | [2] 40.1% | [3] 62.5% | [4] 10.2% | [5] 21.4% | [7] 36.8% | [8] 44.2% | [10] 64.1%
active: [6] 4.3% | [9] -58.9%

C[C@@H](Nc1c(C#N)cnc2ccc(-c3cnc(Cl)c(NS(C)(=O)=O)c3)cc12)c1ccccc1
inactive: [1] 10.2% | [2] 11.6% | [4] 15.7% | [5] 15.2%
active: [3] -30% | [6] 5.67% | [7] -82.8% | [8] -12% | [9] -24.6% | [10] 5.72%

CC(=O)N1N=C(c2cccc(-n3cccc3)c2)CC1c1cccc(F)c1 (stereo not given)
inactive: [1] 92.8% | [2] 100% | [3] 104% | [4] 88.5% | [5] 93.4% | [6] 84.9% | [7] 98.7% | [8] 81% | [9] 95.5% | [10] 103%

CCOC(=O)c1c(Nc2ccccc2)nn2c(-c3ccc(Cl)cc3)ccnc12
inactive: [1] 77.8% | [2] 83.7% | [3] 88% | [4] 72.1% | [5] 81.5% | [6] 80.5% | [7] 80.2% | [8] 82.8% | [9] 64.5% | [10] 87.2%

NS(=O)(=O)c1ccc(Nc2cc(-c3ccccc3)nc(SCC(=O)c3ccccc3)n2)cc1
inactive: [1] 99.4% | [2] 106% | [3] 91.6% | [4] 91.7% | [5] 100% | [6] 98.4% | [7] 98.6% | [8] 91.1% | [9] 97.8% | [10] 104%

CCC1=Cc2cc(OC)ccc2OC12C=Cc1cc(OC)ccc1O2 (stereo not given)
active: [2] -9.52% | [8] 4.11% | [9] -5.73%
inactive: [1] 14.7% | [3] 24.5% | [4] 20.8% | [5] 28.7% | [6] 31.6% | [7] 16.8% | [10] 56.6%

COc1ccc(Oc2ccc(/C=N/NC(=O)CSc3nc4ccccc4c(=O)n3-c3ccc(Cl)cc3)cc2)cc1
inactive: [1] 56% | [2] 16.1% | [3] 41.6% | [4] 61.5% | [5] 36.5% | [6] 63.7% | [7] 78% | [8] 61.9% | [9] 14.7% | [10] 89.3%

COc1ccc(C(=O)CSc2nc3c(c(Nc4ccc(S(N)(=O)=O)cc4)n2)CCCC3)cc1
inactive: [1] 88.4% | [2] 96.4% | [3] 119% | [4] 94.1% | [5] 89.9% | [6] 83.7% | [7] 96.6% | [8] 93.5% | [9] 83% | [10] 110%

O=C(Nc1nc2ccc([N+](=O)[O-])cc2s1)Nc1ccccc1Br
inactive: [1] 24.3% | [2] 44.9% | [3] 77.3% | [4] 20.5% | [5] 10.6% | [8] 32.3% | [9] 44.8% | [10] 48.8%
active: [6] 3.13% | [7] -3.21%

NC(N)=Nc1ccc(Oc2cccc(Nc3ccc(Cl)cc3)c2)cn1
inactive: [3] 22.9% | [4] 23.8% | [7] 48.8% | [8] 43.3% | [10] 49.4%
active: [1] -48.7% | [2] 4.94% | [5] -71.2% | [6] -77.5% | [9] -96.9%

COc1cc(-c2nn(C(C)(C)C)cc2-c2ccnc(NCCCNS(=O)(=O)c3ccc(Cl)cc3)n2)ccc1Cl
inactive: [1] 51.5% | [2] 49.4% | [3] 41.7% | [4] 87.1% | [5] 77.3% | [6] 30.5% | [7] 77% | [8] 61.7% | [9] 65.4% | [10] 84.2%

Clc1nc2ccccc2nc1-c1nnc(C2CCCCC2)o1
inactive: [1] 71.7% | [2] 109% | [3] 97.2% | [4] 98.7% | [5] 97.9% | [6] 95.8% | [7] 98.8% | [8] 96.4% | [9] 66.6% | [10] 104%
